The values that follow come from article PMC8384837, “Expanding the binding specificity for RNA recognition by a PUF domain”.

What all share (experiment): yeast three-hybrid, YBZ-1, SC-Leu-His + 0.5 mM 3-AT, 4 days
Common to all, as to conditions: tags: N-Gal4 AD-HA kept; label: inside an RPR1-promoter hybrid RNA with tandem MS2 sites; ssRNA

In one test the target is PUM1 PUF domain R8-CYC (Homo sapiens, UniProt Q14671 828-1176, N1122C;Q1126C). The procedure, abridged: (§1)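 A centromeric plasmid in strain YBZ-1 co-expressed Pumilio-1 PUF domain libraries, randomized at the three base-contacting residues of each repeat, with matching RNA elements; the strain carries a LexA–MS2 coat fusion and a HIS3 reporter. After four days on SC-Leu (input) or SC-Leu-His + 0.5 mM 3-AT (selection), the repeat regions were PCR-amplified and Illumina-sequenced. The interaction score is the log change in variant frequency from input to selection, using log2 and a pseudocount of 1 where absent.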

The target of a further test is PUM1 PUF domain R8-AWQ (Homo sapiens, UniProt Q14671 828-1176, N1122A;Y1123W). The procedure, abridged: as §1
The next test deals with PUM1 PUF domain R1-MPR (Homo sapiens, UniProt Q14671 828-1176, S863M;R864P;Q867R). The procedure, abridged: as §1
In another test the target is PUM1 PUF domain R1-KNI (Homo sapiens, UniProt Q14671 828-1176, S863K;R864N;Q867I). The procedure, abridged:
as §1

A further test deals with PUM1 PUF domain R1-KCQ (Homo sapiens, UniProt Q14671 828-1176, S863K;R864C). The procedure, abridged: as §1
A further test addresses T1, PUM1 PUF domain R6-IFN (Homo sapiens, UniProt Q14671 828-1176, N1043I;Y1044F;Q1047N).
T1 sequence: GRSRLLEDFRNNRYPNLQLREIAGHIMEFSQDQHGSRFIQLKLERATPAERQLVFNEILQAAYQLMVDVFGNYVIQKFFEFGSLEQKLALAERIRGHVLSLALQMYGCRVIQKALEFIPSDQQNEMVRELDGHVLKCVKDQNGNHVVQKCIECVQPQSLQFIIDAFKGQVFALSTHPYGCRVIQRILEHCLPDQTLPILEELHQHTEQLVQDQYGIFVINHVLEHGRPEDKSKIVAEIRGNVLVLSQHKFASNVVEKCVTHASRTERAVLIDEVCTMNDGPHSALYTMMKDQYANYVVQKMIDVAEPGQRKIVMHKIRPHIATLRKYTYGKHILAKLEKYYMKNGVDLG
In short, it runs like this:
as §1

For a further test, the target named is PUM1 PUF domain R5-GSK (Homo sapiens, UniProt Q14671 828-1176, C1007G;R1008S;Q1011K). The procedure, abridged:
as §1

Another test deals with PUM1 PUF domain R8-RYQ (Homo sapiens, UniProt Q14671 828-1176, N1122R). In short, it runs like this: as §1

With “GGCUAGAACUAGUGGAUCCCCCGGCGCCCGGCGGCUCGAGCCCGGGUAAGCGUAAAUAGUCUGCAUGCCGCCGGGCGCCAUGCCUGCAGGUCGACUCUAGAAAACAUG”, the binding signal is 2.77 log2 enrichment (interaction score) in the test with PUM1 PUF domain R8-CYC and 2.11 log2 enrichment (interaction score) with PUM1 PUF domain R8-AWQ. For “GGCUAGAACUAGUGGAUCCCCCGGCGCCCGGCGGCUCGAGCCCGGGUAAGUGUAAAUCGUCUGCAUGCCGCCGGGCGCCAUGCCUGCAGGUCGACUCUAGAAAACAUG”, the binding signal is 2.06 log2 enrichment (interaction score) with PUM1 PUF domain R1-MPR and 4.2 log2 enrichment (interaction score) with PUM1 PUF domain R1-KNI. For “GGCUAGAACUAGUGGAUCCCCCGGCGCCCGGCGGCUCGAGCCCGGGUAAGUGUAAAUUGUCUGCAUGCCGCCGGGCGCCAUGCCUGCAGGUCGACUCUAGAAAACAUG”, the binding signal was 3.08 log2 enrichment (interaction score) in the test with PUM1 PUF domain R1-MPR and 3.28 log2 enrichment (interaction score) with PUM1 PUF domain R1-KCQ. On to “GGCUAGAACUAGUGGAUCCCCCGGCGCCCGGCGGCUCGAGCCCGGGUAAGUGAAAAUAGUCUGCAUGCCGCCGGGCGCCAUGCCUGCAGGUCGACUCUAGAAAACAUG”, for which the binding signal with PUM1 PUF domain R6-IFN is 5.05 log2 enrichment (interaction score). In the case of “GGCUAGAACUAGUGGAUCCCCCGGCGCCCGGCGGCUCGAGCCCGGGUAAGUGUUAAUAGUCUGCAUGCCGCCGGGCGCCAUGCCUGCAGGUCGACUCUAGAAAACAUG”, in the test with PUM1 PUF domain R5-GSK, the binding signal is 2.59 log2 enrichment (interaction score). As to “GGCUAGAACUAGUGGAUCCCCCGGCGCCCGGCGGCUCGAGCCCGGGUAAGUGUAAAUAGUCUGCAUGCCGCCGGGCGCCAUGCCUGCAGGUCGACUCUAGAAAACAUG”, the binding signal with PUM1 PUF domain R8-RYQ is 4.32 log2 enrichment (interaction score); with PUM1 PUF domain R8-AWQ, 3.01 log2 enrichment (interaction score). For “GGCUAGAACUAGUGGAUCCCCCGGCGCCCGGCGGCUCGAGCCCGGGUAAGGGUAAAUAGUCUGCAUGCCGCCGGGCGCCAUGCCUGCAGGUCGACUCUAGAAAACAUG”, the binding signal with PUM1 PUF domain R8-RYQ was 2.37 log2 enrichment (interaction score).
